dFosB activator: activators of mouse delta FosB homodimer; P13346; purified delta FosB, TAMRA-CDK5 oligo fluorescence polarization; percent of positive-control signal above neutral wells; activation, % at 25 µM; 340,000 tested, 0.99% active;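 active means mean activation above about 17%, with every replicate also reaching it, limit read from the data, passing the limit was not always enough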
Target sequence (P13346 whole entry, looked up): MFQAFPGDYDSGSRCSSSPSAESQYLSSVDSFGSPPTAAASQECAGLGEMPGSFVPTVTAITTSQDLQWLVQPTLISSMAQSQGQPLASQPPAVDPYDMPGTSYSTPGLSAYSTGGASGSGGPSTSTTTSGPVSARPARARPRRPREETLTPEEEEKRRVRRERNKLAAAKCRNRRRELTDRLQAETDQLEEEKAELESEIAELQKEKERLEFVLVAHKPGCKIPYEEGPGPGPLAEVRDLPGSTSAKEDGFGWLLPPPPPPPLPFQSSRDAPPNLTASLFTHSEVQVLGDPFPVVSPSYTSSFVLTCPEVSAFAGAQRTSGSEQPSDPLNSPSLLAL
Beta2AR agonist: human beta-2 adrenergic receptor agonism by FAP | AID 504454 | Am2.2-beta2AR cells, FAP receptor internalization, flow cytometry | P07550 | 340,000 tested, 0.43% active | response, % (concentration not given with the values);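 active means response above a set limit, near 3 SD of response in nonfluorescent compounds, cut at about 42% in these data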
DYRK1A inh: inhibitors of rat Dyrk1A kinase; inhibition, % at 12.5 µM; AID 504441; 310,000 tested, 0.43% active; ADP-Glo luminescence, NFATc1 peptide; in the data active means inhibition above about 50%;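 further: plate controls were vehicle with enzyme for no effect and no enzyme for full effect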
A1 inh: inhibitors of the anti-apoptotic protein A1, read as caspase activation; MEF A1-2A-BIM cells, Caspase-Glo 3/7 luminescence, 3 h; percent of clofoctol response, vehicle zero; caspase activation, % (concentration not given with the values); 330,000 tested, 0.066% active; AID 2462;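 active means over half of replicate activation scores above 10%, or exactly half above 10 with the replicate mean above 10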
Beta2AR ag CP1: activates human beta-2 adrenergic receptor. shares compounds with Beta2AR agonist. Am2.2-beta2AR cells, FAP surface receptor, flow cytometry; hits give low values. percent response (surface receptor), % at 10 µM. 1,100 tested, 25% active. AID 540358;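 active means surface receptor percent response at or below 58%, roughly 3 SD from nonfluorescent compounds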
FAP fluor counter: flagged in Am2.2 fluorescence counterscreen for beta-2AR agonists. shares compounds with Beta2AR agonist. calls only at 10 µM. Am2.2 cells, FAP fluorogen flow cytometry; hits give low values. 1,100 tested, under 10 active;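 active means percent response below a set limit in fluorescence channel 1 and below 50% in channel 8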
* hit, by the source's call; i = inactive; ? = inconclusive; / = no result shown. Hits are enriched below; roughly 1.6% of the tested compounds scored in any of these assays.

SMILES	dFosB activator	Beta2AR agonist	DYRK1A inh	A1 inh	Beta2AR ag CP1	FAP fluor counter
CC(C)(C)N(Cc1ccccc1)C(=O)COC(=O)CCN1C(=O)C2CC=CCC2C1=O (stereo not drawn)	-1.3	-5.4	-3.9	/	/	/
O=C(OCc1c(F)cccc1Cl)c1cnc2ccccc2n1	7.0	46.1*	3.6	0.3	107.8	i
O=C(CN1C(=O)CS/C1=C\c1nc(-c2ccc(Cl)cc2)cs1)Nc1cccnc1Cl	-1.6	7.7	-1.1	?	/	/
COc1ccc(C2/C=C\CN(C(=O)c3ccccc3)[C@H](Cc3ccccc3)C(=O)N2Cc2ccc(F)cc2)cc1 (stereo partly drawn)	-17.6	12.3	-1.3	0.3	105.5	i
CC(C)(C)C(=O)CC1(O)C(=O)N(Cc2ccc(Cl)cc2)c2ccccc21 (stereo not drawn)	-23.1	54.0*	0.7	-0.1	110.2	i
C[C@@H](NCCc1ccc(O)cc1)[C@@H](O)c1ccc(O)cc1	-1.2	9.7	5.2	0.1	95.8	i
C=CCn1c(=O)c2ccc(C(=O)NCc3ccccc3)cc2n(Cc2ccc(Cl)cc2)c1=O	-2.3	13.7	-1.7	-0.2	/	/
CC(Nc1nc(-c2ccncc2)nc2ccccc12)c1ccccc1 (stereo not drawn)	-11.7	23.5	5.6	1.1	/	/
COc1ccc(Br)cc1C(=O)Nc1ccc(C(=O)NCC(C)C)cc1	-3.8	3.4	-7.7	-0.4	/	/
CN1CCN(C(=O)c2ccc(CNS(=O)(=O)c3ccc(F)c(Cl)c3)cc2)CC1	-8.7	-3.6	4.4	-0.4	/	/
C[C@H](NC(=O)OCc1ccccc1)C(=O)NNC(=O)[C@H](C)NC(=O)OCc1ccccc1	4.6	-3.9	7.6	0.0	/	/
O=C(Nc1ccc2nc(-c3cccs3)c(-c3cccs3)nc2c1)N1CCOCC1	-18.0	59.1*	-2.7	0.0	20.2*	i
N#Cc1cc(-c2ccccc2)nc(Oc2ccc(Cl)cc2)n1	-0.9	44.3*	-6.7	0.3	49.7*	i
COc1cc2nc(N3CCNCC3)nc(N)c2cc1OC	-73.5	61.2*	-13.1	-0.1	51.0*	i
O=C(O)c1cc(NC(=O)c2cccc(N3C(=O)c4ccccc4C3=O)c2)cc(C(=O)O)c1	0.9	8.0	-3.0	0.4	110.2	i
CCOC(=O)C=C(C(=O)OCC)C(=O)OCC	0.7	29.0	-1.2	/	/	/
Cc1cc(S(=O)(=O)N2CCOCC2)ccc1OCC(=O)Nc1ccc(F)cc1F	-2.2	1.4	2.4	-0.6	105.4	i
Cc1cc(S(=O)(=O)N2CCOCC2)ccc1OCC(=O)Nc1ccc(Br)cc1F	-6.0	0.8	-3.3	-1.1	108.2	i
O=C(NCc1ccccc1)c1cccc2c1C(=O)c1ccc(/C=C/c3ccccc3)cc1S2(=O)=O	3.9	-7.0	8.3	1.9	/	/
CC(=O)Nc1cccc(NC(=O)CSc2nc(C3CC3)nc3ccccc23)c1	14.6	-5.3	4.1	-0.3	/	/
Cc1cc(C)c(C#N)c(N2CCN(C(=O)C3COc4ccccc4O3)CC2)n1 (stereo not drawn)	-5.6	3.8	/	-0.4	/	/
CCCOc1cccc(-c2nn(-c3ccccc3)cc2/C=C(\C#N)C(=O)NCCCn2ccnc2)c1	-1.5	-13.8	6.2	-0.3	/	/
O=C(Nc1cccnc1)c1cccc(S(=O)(=O)Nc2cccc(Cl)c2)c1	-9.5	1.5	7.9	0.4	/	/
CCn1cc(CN2CCCC(C(=O)Nc3cccc(-c4cc5ccccc5[nH]4)c3)C2)cn1 (stereo not drawn)	0.7	10.0	7.2	-0.8	/	/
COc1ccc2[nH]c3c(c2c1)CCN1C(=O)C(CC(=O)NCC24CC5CC(CC(C5)C2)C4)C[C@H](C(=O)N(C(C)C)C(C)C)[C@@]31C (stereo partly drawn)	-10.1	5.1	-3.0	/	/	/
Cc1cc(S(=O)(=O)N2CCOCC2)ccc1OCC(=O)Nc1ccccc1C(F)(F)F	-1.9	-1.2	-3.5	0.3	97.4	i
CCCNC(=O)c1nnsc1S(=O)(=O)c1ccc(Cl)cc1	-2.3	80.7*	0.5	/	54.7*	i
COc1cc2c(cc1O)CC[n+]1cc3c(OC)c(OC)ccc3cc1-2	13.8	-1.3	6.7	1.0	/	/
CC(NCc1ccc(OCc2ccc(Cl)cc2)cc1)C(O)c1ccccc1 (stereo not drawn)	-10.8	79.2*	-7.0	-0.7	86.5	i
